Assay results as given in PubChem BioAssay (Tox21).
Values joined by “and” are separate entries in the source; they are usually repeats but may differ in a detail not shown here. Equal entries are not always repeated. Results filed as inconclusive are left out. Values without a mark were called inactive. Active and inactive are the calls of the source. Calls follow the shape of the dose curve; as a rule, active = well fitted curve in the direction sought with a large enough effect in the repeat runs; inconclusive = weak or mixed curves; inactive = no such curve, though single readings can be large; an effect the other way counts as inactive or inconclusive.

Experiment: qHTS assay for identifying genotoxic compounds that show differential cytotoxicity against isogenic chicken DT40 cell lines with known DNA damage response pathways - Rev3 mutant cell line (AID 743014); also: nearly all actives have a fitted effect of over 55% in size; also: potency is read from the fitted curve at half-maximal effect
Conditions: chicken DT40 Rev3-/- viability, CellTiter-Glo, 40 h; series mostly up to 68.4 µM; activity, negative = cytotoxicity: at the top concentration
% is scaled to controls: 0 for no effect and ±100 for the full control effect.

**Q.** Which “activity, negative = cytotoxicity” value does the source give for `NCC(=O)CCC(=O)O` here?
**A.** Its value is 10.9%.

**Q.** With `CCOc1ccc(N=Nc2ccc(/C=C/c3ccc(N=Nc4ccc(OCC)cc4)cc3S(=O)(=O)O)c(S(=O)(=O)O)c2)cc1` as the molecule, how does the “activity, negative = cytotoxicity” value read?
**A.** The value was -5.24%.

**Q.** Which Potency does the source give for `CNC(=O)CN(CCN(CCN(CC(=O)[O-])CC(=O)NC)CC(=O)[O-])CC(=O)[O-].O.[Gd+3]` here?
**A.** Its Potency is “inactive”.

**Q.** For `CCCCNc1ccc(C(=O)OCCOCCOCCOCCOCCOCCOCCOCCOCCOC)cc1`, which “activity, negative = cytotoxicity” value is on record?
**A.** The value was -17.1% [at 31.4 µM].

**Q.** For `CN(C)C(=O)NC1(c2ccccc2)CCN(CC[C@@]2(c3ccc(F)c(F)c3)CN(C(=O)c3ccccc3)CCO2)CC1`, which Potency is on record?
**A.** The Potency was 25.3 µM (active).

**Q.** For `CCCCCCCCCCO[C@@H]1O[C@H](CO)[C@@H](O)[C@H](O)[C@H]1O`, which Potency is on record?
**A.** The Potency was 61.1 µM (active).

**Q.** For `CC(C)(CO)[N+](=O)[O-]`, which “activity, negative = cytotoxicity” value is on record?
**A.** Its value is 12.5%.

**Q.** With `O=C(O)c1ccco1` as the molecule, how does the “activity, negative = cytotoxicity” value read?
**A.** The value was -2.55%.

**Q.** With `N=c1ccn2c(n1)O[C@H]1[C@H](O)[C@@H](CO)O[C@H]12` as the molecule, how does the Potency read?
**A.** Its Potency is 237 nM (active) and 137 nM (active).

**Q.** For `O=C(Nc1ccccc1)c1ccccc1O`, which Potency is on record?
**A.** The Potency was 48.6 µM (active).

**Q.** Which Potency does the source give for `CCCNCC(O)COc1ccccc1C(=O)CCc1ccccc1` (stereo not given) here?
**A.** Its Potency is 11.9 µM (active).

**Q.** With `CCCCCCCCCOS(=O)(=O)O` as the molecule, how does the “activity, negative = cytotoxicity” value read?
**A.** The value was 7.08%.

**Q.** With `COc1ccc(-c2nc3ccc(C4=NNC(=O)CC4C)cc3[nH]2)cc1` (stereo not given) as the molecule, how does the Potency read?
**A.** The Potency was 11.9 µM (active).

**Q.** With `C=C(C)C(=O)OCCOCC` as the molecule, how does the “activity, negative = cytotoxicity” value read?
**A.** Its value is -0.603% [at 95 µM].

Experiment: qHTS assay for identifying genotoxic compounds that show differential cytotoxicity against isogenic chicken DT40 cell lines with known DNA damage response pathways - Rad54/Ku70 mutant cell line (AID 743015); also: nearly all actives have a fitted effect of over 60% in size; also: potency is read from the fitted curve at half-maximal effect
Conditions: DT40 Rad54/Ku70 mutant viability, CellTiter-Glo, 40 h; series mostly up to 66.8 µM; activity change, negative = cytotoxicity: at the top concentration

**Q.** With `Cc1ccccc1S(=O)(=O)O` as the molecule, how does the “activity change, negative = cytotoxicity” value read?
**A.** The value was 18.4% [at 95.1 µM].

**Q.** For `C[C@H]1C[C@H]2[C@@H]3CCC4=CC(=O)C=C[C@]4(C)[C@@]3(Cl)[C@@H](O)C[C@]2(C)[C@@]1(O)C(=O)CO`, which “activity change, negative = cytotoxicity” value is on record?
**A.** The value was -13.7%.

**Q.** Which Potency does the source give for `Clc1ccc2c(c1)CCc1cccnc1C2=C1CCNCC1` here?
**A.** The Potency was 8.41 µM (active).

**Q.** For `CC(C)=CCC/C(C)=C/CC/C(C)=C/CO`, which Potency is on record?
**A.** The Potency was 30.6 µM (active).

**Q.** With `CCCCCCCN` as the molecule, how does the “activity change, negative = cytotoxicity” value read?
**A.** Its value is 5.55% [at 95.1 µM].

**Q.** Which “activity change, negative = cytotoxicity” value does the source give for `CCCCCCCC#N` here?
**A.** Its value is 0.0551%.

**Q.** With `COCC(C)OC(C)=O` (stereo not given) as the molecule, how does the “activity change, negative = cytotoxicity” value read?
**A.** Its value is 10.8%.

**Q.** Which Potency does the source give for `CCCCC(CC)CN1C(=O)C2C3C=CC(C3)C2C1=O` (stereo not given) here?
**A.** The Potency was 43.3 µM (active).

**Q.** With `C1CCCNCCC1` as the molecule, how does the “activity change, negative = cytotoxicity” value read?
**A.** Its value is 8.2%.

**Q.** With `Cc1cccc(Nc2ccccc2)c1` as the molecule, how does the Potency read?
**A.** Its Potency is 48.6 µM (active).

**Q.** For `C=C1[C@H]2CC[C@@H]3[C@H]2C(C)(C)CCC[C@]13C`, which “activity change, negative = cytotoxicity” value is on record?
**A.** The value was -11.3%.

**Q.** Which Potency does the source give for `CCCCC` here?
**A.** Its Potency is “inactive”.

**Q.** With `COc1cc(Cl)ccc1Oc1ccc(Cl)cc1Cl` as the molecule, how does the “activity change, negative = cytotoxicity” value read?
**A.** The value was -14.2%.

**Q.** Which “activity change, negative = cytotoxicity” value does the source give for `CN1CCN(C(c2ccccc2)c2ccccc2)CC1` here?
**A.** Its value is -8.27% [at 30.7 µM].

**Q.** With `O=C1OC(=O)C2C3C=CC(C3)C12` (stereo not given) as the molecule, how does the “activity change, negative = cytotoxicity” value read?
**A.** Its value is 2.56%.

**Q.** For `CCn1cc(C(=O)O)c(=O)c2cnc(N3CCNCC3)nc21`, which “activity change, negative = cytotoxicity” value is on record?
**A.** Its value is 6.08% [at 30.7 µM].

**Q.** With `CCCCC(CC)COC(=O)COc1ccc(Cl)cc1Cl` (stereo not given) as the molecule, how does the “activity change, negative = cytotoxicity” value read?
**A.** Its value is 3.84% [at 95.1 µM].

**Q.** For `CN(C)c1ccc(/C=C/c2ccc([N+](=O)[O-])cc2)cc1`, which activity change, negative = cytotoxicity is on record?
**A.** The activity change, negative = cytotoxicity was 1.06% [at 8.55 µM].

**Q.** For `NCC(=O)CCC(=O)O`, which “activity change, negative = cytotoxicity” value is on record?
**A.** Its value is 5.74%.

**Q.** For `CCOc1ccc(N=Nc2ccc(/C=C/c3ccc(N=Nc4ccc(OCC)cc4)cc3S(=O)(=O)O)c(S(=O)(=O)O)c2)cc1`, which “activity change, negative = cytotoxicity” value is on record?
**A.** Its value is -12.9%.

**Q.** For `CNC(=O)CN(CCN(CCN(CC(=O)[O-])CC(=O)NC)CC(=O)[O-])CC(=O)[O-].O.[Gd+3]`, which Potency is on record?
**A.** The Potency was “inactive”.

**Q.** For `CCCCNc1ccc(C(=O)OCCOCCOCCOCCOCCOCCOCCOCCOCCOC)cc1`, which “activity change, negative = cytotoxicity” value is on record?
**A.** Its value is -8.86% [at 30.7 µM].

**Q.** Which Potency does the source give for `CN(C)C(=O)NC1(c2ccccc2)CCN(CC[C@@]2(c3ccc(F)c(F)c3)CN(C(=O)c3ccccc3)CCO2)CC1` here?
**A.** Its Potency is 28.4 µM (active).

**Q.** With `CCCCCCCCCCO[C@@H]1O[C@H](CO)[C@@H](O)[C@H](O)[C@H]1O` as the molecule, how does the Potency read?
**A.** Its Potency is 61.1 µM (active).

**Q.** For `CC(C)(CO)[N+](=O)[O-]`, which “activity change, negative = cytotoxicity” value is on record?
**A.** Its value is 10.6%.

**Q.** For `O=C(O)c1ccco1`, which “activity change, negative = cytotoxicity” value is on record?
**A.** Its value is 6.94%.

**Q.** For `N=c1ccn2c(n1)O[C@H]1[C@H](O)[C@@H](CO)O[C@H]12`, which Potency is on record?
**A.** Its Potency is 266 nM (active) and 172 nM (active).

**Q.** Which Potency does the source give for `O=C(Nc1ccccc1)c1ccccc1O` here?
**A.** The Potency was 30.6 µM (active).

**Q.** With `CCCNCC(O)COc1ccccc1C(=O)CCc1ccccc1` (stereo not given) as the molecule, how does the Potency read?
**A.** The Potency was 11.9 µM (active).

**Q.** With `CCCCCCCCCOS(=O)(=O)O` as the molecule, how does the “activity change, negative = cytotoxicity” value read?
**A.** Its value is -13.8%.

**Q.** Which Potency does the source give for `COc1ccc(-c2nc3ccc(C4=NNC(=O)CC4C)cc3[nH]2)cc1` (stereo not given) here?
**A.** The Potency was 18.8 µM (active).

**Q.** For `C=C(C)C(=O)OCCOCC`, which “activity change, negative = cytotoxicity” value is on record?
**A.** Its value is 2.14% [at 95.1 µM].

Experiment: qHTS assay to identify small molecule antagonists of the androgen receptor (AR) signaling pathway - cell viability counter screen (AID 743033; also: nearly all actives have a fitted effect of over 45% in size)
Conditions: AR-bla HEK293 viability, CellTiter-Glo luminescence, 16 h; series mostly up to 58.5 µM; activity change, negative = cytotoxicity: at the top concentration

**Q.** Which “activity change, negative = cytotoxicity” value does the source give for `Cc1ccccc1S(=O)(=O)O` here?
**A.** Its value is 2.82% [at 78.9 µM].

**Q.** For `COc1cc2nc(N3CCN(C(=O)C4COc5ccccc5O4)CC3)nc(N)c2cc1OC` (stereo not given), which “activity change, negative = cytotoxicity” value is on record?
**A.** Its value is -3.1%.

**Q.** For `C=CC(=O)OCCOc1ccccc1`, which “activity change, negative = cytotoxicity” value is on record?
**A.** Its value is -6.76%.

**Q.** With `C[C@H]1C[C@H]2[C@@H]3CCC4=CC(=O)C=C[C@]4(C)[C@@]3(Cl)[C@@H](O)C[C@]2(C)[C@@]1(O)C(=O)CO` as the molecule, how does the “activity change, negative = cytotoxicity” value read?
**A.** Its value is -15.8%.

**Q.** Which “activity change, negative = cytotoxicity” value does the source give for `Clc1ccc2c(c1)CCc1cccnc1C2=C1CCNCC1` here?
**A.** Its value is -19%.

**Q.** With `CCCCCCCN` as the molecule, how does the “activity change, negative = cytotoxicity” value read?
**A.** Its value is 0.137% [at 78.9 µM].

**Q.** For `COCC(C)OC(C)=O` (stereo not given), which “activity change, negative = cytotoxicity” value is on record?
**A.** The value was 5.03%.

**Q.** Which “activity change, negative = cytotoxicity” value does the source give for `C1CCCNCCC1` here?
**A.** Its value is -13.7%.

**Q.** For `CCCCC`, which Potency is on record?
**A.** The Potency was “inactive”.

**Q.** Which “activity change, negative = cytotoxicity” value does the source give for `COc1cc(Cl)ccc1Oc1ccc(Cl)cc1Cl` here?
**A.** The value was -6.12%.

**Q.** Which “activity change, negative = cytotoxicity” value does the source give for `O=C1OC(=O)C2C3C=CC(C3)C12` (stereo not given) here?
**A.** The value was 10.3%.

**Q.** With `CCCCC(CC)COC(=O)COc1ccc(Cl)cc1Cl` (stereo not given) as the molecule, how does the “activity change, negative = cytotoxicity” value read?
**A.** The value was -2.64% [at 78.9 µM].

**Q.** With `CN(C)c1ccc(/C=C/c2ccc([N+](=O)[O-])cc2)cc1` as the molecule, how does the activity change, negative = cytotoxicity read?
**A.** The activity change, negative = cytotoxicity was 7.66% [at 7.04 µM].

**Q.** Which “activity change, negative = cytotoxicity” value does the source give for `NCC(=O)CCC(=O)O` here?
**A.** Its value is -20.1%.

**Q.** With `CNC(=O)CN(CCN(CCN(CC(=O)[O-])CC(=O)NC)CC(=O)[O-])CC(=O)[O-].O.[Gd+3]` as the molecule, how does the Potency read?
**A.** Its Potency is “inactive”.

**Q.** With `CN(C)C(=O)NC1(c2ccccc2)CCN(CC[C@@]2(c3ccc(F)c(F)c3)CN(C(=O)c3ccccc3)CCO2)CC1` as the molecule, how does the “activity change, negative = cytotoxicity” value read?
**A.** The value was -18.8%.

**Q.** Which “activity change, negative = cytotoxicity” value does the source give for `CC(C)(CO)[N+](=O)[O-]` here?
**A.** The value was 3.77%.

**Q.** For `CCCCCCCCCOS(=O)(=O)O`, which “activity change, negative = cytotoxicity” value is on record?
**A.** The value was -7.04%.

**Q.** With `C=C(C)C(=O)OCCOCC` as the molecule, how does the “activity change, negative = cytotoxicity” value read?
**A.** Its value is 0.503% [at 78.9 µM].
